The target in one test is Albumin (Bos taurus) (UniProt P02769). Description: compounds binding labelled BSA control protein – biochemical, small-molecule microarray, Alexa647 label, 635/667 nm fluorescence, artefact control for SMM control protein annotation, profiling panel (AID 1118).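 Further: score merges 667 nm emission intensity and signal-to-noise per printed compound spot.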 The conditions noted are these: BSA-A647 binding, fluorescence 635 nm, higher = more signal.
Test [1] is described as follows: probe aXIP binding to arrayed compounds – biochemical, NeuroSMM set, 635/667 nm fluorescence, primary screen (AID 1119).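 Further: probe is the protein aXip251-270 applied at 1 µg/mL to compound-printed slides; binding of probe to printed compounds measured as 667 nm fluorescence plus signal to noise.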 The conditions noted are these: small-molecule microarray, higher = more signal, called active from +8 up or from −8 down.
Test [2] is described as follows: probe aNOTCH3 binding on compound microarray – biochemical, small-molecule microarray, 635/667 nm fluorescence, primary screen (AID 1120).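 Further: probe is a biotin-tagged antibody raised against NOTCH3 rather than NOTCH3 protein; score merges spot fluorescence near 667 nm with spot signal to noise.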 The conditions noted are these: higher = more signal.
The nature of test [3]: probe aNOTCH2 binding on compound microarray – biochemical, small-molecule microarray, 635/667 nm fluorescence, primary screen (AID 1121).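 Further: score merges feature fluorescence read at 667 nm with its signal to noise.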 The conditions noted are these: higher = more signal.
In test [4] the target is Carbonic anhydrase 2 (Homo sapiens) (UniProt P00918). Description: compounds binding carbonic anhydrase 2 – biochemical, small-molecule microarray, Alexa647-labelled CAII, profiling panel (AID 1122). The conditions noted are these: CAII-A647 binding fluorescence, higher = more signal.
A short description of test [5]: COS7 lysate on small-molecule microarray, probe aHis, 635 nm (AID 1123).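 Further: z-score combines 667nm fluorescence intensity with signal-to-noise per printed compound spot.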 The conditions noted are these: COS7 cell lysate, fluorescence, higher = more signal.
A short description of test [6]: probe aLAP1 signal on lysate-treated microarray – cell lysate, small-molecule microarray, COS7 lysate, primary screen (AID 1124).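 Further: lysate comes from COS7 cells expressing LAP1 and is applied at 0.3 µg/mL; score merges spot fluorescence near 667 nm with signal-to-noise over triplicate slides.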 The conditions noted are these: probe aLAP1, fluorescence, higher = more signal.
The test system of the next test is Sam68 (KHDRBS1). Description: compounds binding KHDRBS1 protein – biochemical, small-molecule microarray, 635 nm fluorescence, primary screen (AID 1125).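 Further: score merges 667 nm channel intensity with signal to noise over triplicate slides.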 The conditions noted are these: higher = more signal.
The subject of test [7] is Chordin-like protein 2 (CHRDL2). Description: compounds binding chordin-like 2 – biochemical, small-molecule microarray, 635 nm fluorescence, primary screen (AID 1126).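 Further: printed compound slides probed with Chrdl2 protein at 4 µg/mL for 1 h at 4 C; score merges 667 nm emission intensity with signal to noise over three replicate slides.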 The conditions noted are these: fluorescence 635 nm, higher = more signal.
In test [8] the target is Concanavalin-A (Canavalia ensiformis) (UniProt P02866). Description: compounds binding concanavalin A lectin – biochemical, small-molecule microarray, Alexa647 label, 635 nm, artefact control for SMM control protein annotation, primary screen (AID 1127).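 Further: z combines 667 nm emission intensity with signal-to-noise across three replicate slides.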 The conditions noted are these: ConA-A647 binding fluorescence, higher = more signal.
A short description of test [9]: compounds binding Alexa647 anti-His antibody – biochemical, small-molecule microarray, 635 nm fluorescence, artefact control for SMM control protein annotation, primary screen (AID 1128).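 Further: score merges feature fluorescence with signal-to-noise for each printed compound spot.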 The conditions noted are these: higher = more signal.
Test [10] relates to Human papillomavirus type 1a E7 protein (residues 1-88). Description: HPV1a E7 small-molecule binders, primary screen, biochemical, small-molecule microarray, residues 1-88, 635 nm (AID 1129). The conditions noted are these: small-molecule microarray binding, fluorescence 635 nm; higher = more signal.
Test [11] concerns the target Focal adhesion kinase 1 (Homo sapiens) (UniProt Q05397). Description: PTK2 protein binding on printed compound slides – biochemical, small-molecule microarray, 635/667 nm fluorescence, BSA, DTT, primary screen (AID 1130).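 Further: composite of spot emission at 667 nm and signal to noise over triplicate slides.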 The conditions noted are these: 635 nm fluorescence, higher = more signal.
Test [12] deals with Fibrinogen (Alexa647-labelled). Description: Alexa647-fibrinogen binding to printed small molecules – biochemical, small-molecule microarray, 635/667 nm fluorescence, artefact control for SMM control-protein annotation, profiling panel (AID 1131).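 Further: z-score merges 667 nm fluorescence with per-spot signal-to-noise over triplicate slides.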 The conditions noted are these: fibrinogen-A647 binding fluorescence, higher = more signal.
Test [13] addresses Follistatin (Homo sapiens) (UniProt P19883). Description: FST protein binding to printed compounds – biochemical, small-molecule microarray, 635/667 nm fluorescence, primary screen (AID 1132). The conditions noted are these: 635 nm fluorescence, higher = more signal.
For test [14], the target named is Fibroblast growth factor 2 (Homo sapiens) (UniProt P09038). Description: basic fibroblast growth factor binding to printed compounds – biochemical, small-molecule microarray, 635/667 nm fluorescence, primary screen (AID 1133). The conditions noted are these: FGF2, fluorescence 635/667, higher = more signal.
Test [15] in a line: JC-1 mitochondrial potential readout, lung cancer cells – cell-based, A549, JC-1 fluorescence, basal, 24 h, 100 nL, profiling panel (AID 1138).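 Further: A549 lung adenocarcinoma cells under basal conditions with no added stimulus; test concentration not given here.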 The conditions noted are these: higher = more signal.
The next test has as its system Lefty1. Description: Lefty1 protein binding to printed compounds – biochemical, small-molecule microarray, 635/667 nm fluorescence, primary screen (AID 1139). The conditions noted are these: fluorescence 635/667, higher = more signal.
The subject of test [16] is wheat germ agglutinin (Triticum aestivum), Alexa647-labelled. Description: Alexa647-WGA lectin binding to printed small molecules – biochemical, small-molecule microarray, 635/667 nm fluorescence, artefact control for SMM control-protein annotation, profiling panel (AID 1140).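 Further: score merges 667 nm feature emission with signal to noise over triplicate slides.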 The conditions noted are these: WGA-A647 binding, 635 nm fluorescence, higher = more signal.
In test [17] the target is Luciferin 4-monooxygenase (Photinus pyralis) (UniProt P08659). Description: inhibition of purified Photinus pyralis luciferase – biochemical, luminescence, purified enzyme, 2006 set, primary screen (AID 1141).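 Further: cell-free assay with purified firefly luciferase at 100 ng per well in PBS; test concentration not given here.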 The conditions noted are these: purified firefly luciferase, SteadyGlo luminescence, 30 min; higher = more signal, called active from +8 up or from −8 down.

Molecules are shown by their SMILES. Calls of active or inactive are those of the source.

Focal adhesion kinase 1 (Homo sapiens), sequence (Q05397 whole entry, looked up): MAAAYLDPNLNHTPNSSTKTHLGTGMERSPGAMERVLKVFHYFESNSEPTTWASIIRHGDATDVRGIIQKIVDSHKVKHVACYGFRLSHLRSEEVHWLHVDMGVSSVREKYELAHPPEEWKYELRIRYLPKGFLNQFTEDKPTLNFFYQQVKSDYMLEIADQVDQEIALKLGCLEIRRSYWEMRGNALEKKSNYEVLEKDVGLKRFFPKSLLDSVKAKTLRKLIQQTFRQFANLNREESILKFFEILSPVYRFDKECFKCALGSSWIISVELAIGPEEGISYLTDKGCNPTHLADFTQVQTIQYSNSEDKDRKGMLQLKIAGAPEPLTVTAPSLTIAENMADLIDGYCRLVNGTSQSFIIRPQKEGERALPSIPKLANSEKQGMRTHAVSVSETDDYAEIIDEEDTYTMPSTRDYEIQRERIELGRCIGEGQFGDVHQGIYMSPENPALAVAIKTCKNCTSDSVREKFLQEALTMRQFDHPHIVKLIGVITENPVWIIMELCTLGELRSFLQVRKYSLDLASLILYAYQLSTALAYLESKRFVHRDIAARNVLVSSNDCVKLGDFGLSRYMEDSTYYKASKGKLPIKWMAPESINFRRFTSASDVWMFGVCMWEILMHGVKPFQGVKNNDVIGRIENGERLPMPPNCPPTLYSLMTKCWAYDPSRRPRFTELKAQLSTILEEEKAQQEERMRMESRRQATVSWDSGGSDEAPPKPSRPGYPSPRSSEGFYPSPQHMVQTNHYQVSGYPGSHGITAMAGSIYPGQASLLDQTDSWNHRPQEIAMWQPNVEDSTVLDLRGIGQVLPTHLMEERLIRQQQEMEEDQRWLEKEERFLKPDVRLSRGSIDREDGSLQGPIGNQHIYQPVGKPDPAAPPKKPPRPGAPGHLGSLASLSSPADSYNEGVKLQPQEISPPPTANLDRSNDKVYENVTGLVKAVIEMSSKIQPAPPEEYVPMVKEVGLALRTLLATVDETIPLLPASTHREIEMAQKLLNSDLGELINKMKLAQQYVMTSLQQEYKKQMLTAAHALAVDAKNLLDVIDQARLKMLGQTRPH
Follistatin (Homo sapiens), sequence (P19883 whole entry, looked up): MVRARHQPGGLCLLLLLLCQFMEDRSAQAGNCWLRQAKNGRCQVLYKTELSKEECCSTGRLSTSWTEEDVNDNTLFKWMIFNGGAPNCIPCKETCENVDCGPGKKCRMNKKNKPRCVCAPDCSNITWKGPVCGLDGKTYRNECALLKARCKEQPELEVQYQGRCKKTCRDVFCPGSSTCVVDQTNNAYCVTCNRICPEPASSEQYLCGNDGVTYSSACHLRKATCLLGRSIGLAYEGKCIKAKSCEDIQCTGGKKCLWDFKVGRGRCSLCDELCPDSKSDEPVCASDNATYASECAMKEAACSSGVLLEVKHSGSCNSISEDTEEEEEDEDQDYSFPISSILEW
Luciferin 4-monooxygenase (Photinus pyralis), sequence (P08659 whole entry, looked up): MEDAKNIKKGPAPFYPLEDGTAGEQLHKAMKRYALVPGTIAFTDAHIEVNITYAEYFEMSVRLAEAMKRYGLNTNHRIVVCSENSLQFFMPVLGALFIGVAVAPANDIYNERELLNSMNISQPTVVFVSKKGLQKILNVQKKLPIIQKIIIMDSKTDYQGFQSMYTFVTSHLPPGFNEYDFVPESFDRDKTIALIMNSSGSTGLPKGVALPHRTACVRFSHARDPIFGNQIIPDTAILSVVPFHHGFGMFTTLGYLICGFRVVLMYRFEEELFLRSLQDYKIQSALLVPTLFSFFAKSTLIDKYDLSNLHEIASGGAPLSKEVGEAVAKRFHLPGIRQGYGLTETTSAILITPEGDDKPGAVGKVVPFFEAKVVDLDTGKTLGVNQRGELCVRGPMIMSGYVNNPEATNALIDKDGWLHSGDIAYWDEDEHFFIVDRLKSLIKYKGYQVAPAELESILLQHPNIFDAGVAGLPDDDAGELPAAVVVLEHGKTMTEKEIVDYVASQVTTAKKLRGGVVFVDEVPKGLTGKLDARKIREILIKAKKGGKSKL
Concanavalin-A (Canavalia ensiformis), sequence (P02866 whole entry, looked up): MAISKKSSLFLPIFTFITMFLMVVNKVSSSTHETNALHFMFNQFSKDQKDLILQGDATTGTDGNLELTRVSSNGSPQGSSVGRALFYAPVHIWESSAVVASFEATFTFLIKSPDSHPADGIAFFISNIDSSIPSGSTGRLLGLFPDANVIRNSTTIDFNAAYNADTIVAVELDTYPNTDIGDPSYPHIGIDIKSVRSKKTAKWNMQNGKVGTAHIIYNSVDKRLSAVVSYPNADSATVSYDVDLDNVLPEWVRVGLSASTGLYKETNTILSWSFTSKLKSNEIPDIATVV
Albumin (Bos taurus), sequence (P02769 whole entry, looked up): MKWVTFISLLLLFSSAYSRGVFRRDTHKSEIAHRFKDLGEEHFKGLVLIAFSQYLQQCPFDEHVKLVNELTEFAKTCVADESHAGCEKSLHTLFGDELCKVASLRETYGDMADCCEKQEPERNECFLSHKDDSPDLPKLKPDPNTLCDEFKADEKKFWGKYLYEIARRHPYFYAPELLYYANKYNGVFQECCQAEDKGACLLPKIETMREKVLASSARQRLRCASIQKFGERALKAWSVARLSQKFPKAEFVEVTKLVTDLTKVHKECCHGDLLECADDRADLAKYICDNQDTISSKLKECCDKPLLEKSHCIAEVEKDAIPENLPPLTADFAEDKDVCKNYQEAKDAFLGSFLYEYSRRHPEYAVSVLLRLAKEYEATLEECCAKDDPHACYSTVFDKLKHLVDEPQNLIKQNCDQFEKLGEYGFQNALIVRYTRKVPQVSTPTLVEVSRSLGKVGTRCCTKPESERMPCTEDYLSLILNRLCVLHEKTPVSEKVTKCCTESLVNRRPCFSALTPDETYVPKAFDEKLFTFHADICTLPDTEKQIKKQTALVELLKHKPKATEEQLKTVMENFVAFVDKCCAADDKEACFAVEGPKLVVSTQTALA
Fibroblast growth factor 2 (Homo sapiens), sequence (P09038 whole entry, looked up): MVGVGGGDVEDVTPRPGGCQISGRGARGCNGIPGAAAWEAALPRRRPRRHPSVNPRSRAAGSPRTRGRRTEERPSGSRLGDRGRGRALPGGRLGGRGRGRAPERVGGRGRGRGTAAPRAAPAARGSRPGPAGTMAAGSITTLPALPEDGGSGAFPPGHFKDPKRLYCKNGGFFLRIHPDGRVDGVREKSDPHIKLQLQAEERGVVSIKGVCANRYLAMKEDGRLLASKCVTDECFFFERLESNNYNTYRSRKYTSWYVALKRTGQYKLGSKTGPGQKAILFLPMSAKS

As for `C[C@@]1([C@@H](NS(=O)(=O)c2cccc3cccnc23)c2ccc(-c3ccccc3)cc2)C[C@H]1C1CCCCC1`, the composite z-score turned out to be 0.533 with Albumin (Bos taurus); 0.314 in [2]; 0.131 in test [3]; 0.549 in [4]; 2.06 in test [5]; 0.165 in test [6]. For the same compound, the composite z-score with Sam68 (KHDRBS1) is 0.292; in test [7], -0.214; in test [8], 0.391; in test [9], 0.431; in test [10], 1.18; in test [11], 1.14. Moreover, the composite z-score in test [12] was -0.744; in test [13], 0.247; in test [14], -0.506; in the test on Lefty1, -0.959; in test [16], 0.655. The composite Z-score in [1] is -0.343 (inactive). Besides, the z-score is 0.00915 in test [15] and 1.29 (inactive) in test [17].

For the compound `C=C(CC1([C@@H](NP(=O)(c2ccccc2)c2ccccc2)[C@H]2C[C@@H]2CCCC)CC1)c1cccc(OC)c1`, the composite z-score with Albumin (Bos taurus) is 0.615; in test [2], 0.222; in test [3], 0.119; in test [4], 0.334; in test [5] it was 1.86; in [6], -0.151. In addition, the composite z-score in the test on Sam68 (KHDRBS1) is -0.176; in test [7] it was -1.06; in [8], 0.506; in [9] it was 1.18; in test [10], 0.811; in test [11], 0.751. The composite z-score in [12] is 0.269; in [13] it was 0.43; in test [14], -0.7; with Lefty1, -0.739; in [16], 0.344. The composite Z-score in test [1] was 0.107 (inactive). Moreover, the z-score is 0.959 in [15] and 2.59 (inactive) in test [17].

Consider `O=C1OCC=C[C@H]2OC34C=CCN(Cn5nnc6ccccc65)C(=O)[C@H]3N(CCO)C(=O)[C@@H]4[C@@H]12` (stereo not given in full), for which the composite z-score with Albumin (Bos taurus) is -1.46; in test [2], -0.173; in [3], -0.171; in [4] it was 0.935; in test [5], 0.32; in [6] it was -0.137. Further, the composite z-score in the test on Sam68 (KHDRBS1) is 0.184; in test [7], -1.43; in test [8], -0.941; in test [9], 1.68; in test [10] it was -0.696; in test [11], -0.619. The composite z-score in test [12] was -1.41; in test [13], -1.32; in test [14], -1.46; with Lefty1, -1.17; in test [16], -0.944. Moreover, in test [1], the composite Z-score is -0.358 (inactive). In addition, the z-score is -0.546 in [15] and 0.0848 (inactive) in test [17].

On to `CS(=O)(=O)CCOC(=O)C1=CC(CCCO)=CC(C2CC2)N(Cc2sc3ccccc3c2Cl)C=C1C(=O)OCCS(C)(=O)=O` (stereo not given), for which the composite z-score with Albumin (Bos taurus) worked out at 1.01; in test [2], 0.398; in [3] it was 0.0706; in [4], 0.666; in test [5] it was 2.34; in test [6], 0.549. Also, the composite z-score was 1.07 in the test with Sam68 (KHDRBS1); -0.225 in [7]; 0.648 in [8]; 2.14 in test [9]; 1.04 in test [10]; 0.435 in test [11]. The composite z-score worked out at 0.753 in test [12]; 1.3 in [13]; 0.897 in test [14]; 1.23 in the test with Lefty1; 1.03 in [16]. In [1], the composite Z-score was -0.0349 (inactive). Besides, the values for the z-score in test [15] and in test [17] were 0.995 and -1.14 (inactive), respectively.

As for `CC(C)(C)OC(=O)CC[C@]1(C(N)=O)N=C(c2ccc(OCCCO)cc2)O[C@H]1c1ccccc1N=[N+]=[N-]`, the composite z-score is 0.426 with Albumin (Bos taurus); 0.156 in test [2]; -0.084 in test [3]; 0.791 in test [4]; 1.61 in [5]; 0.242 in test [6]. Moreover, the composite z-score in the test on Sam68 (KHDRBS1) was 0.522; in [7], -0.416; in test [8] it was 0.741; in test [9], 2.8; in test [10] it was 0.977; in [11], 0.178. Besides, the composite z-score in test [12] is 0.746; in [13], 1.2; in test [14], 0.38; in the test with Lefty1 it was -0.512; in test [16], 1.1. Besides, the composite Z-score in [1] is 0.59 (inactive). Also, the z-score in test [15] was -0.12; in test [17], -8.33 (active).
